Test results reported in PubChem BioAssay (NCATS).
Unmarked numbers belong to inactive results. Inconclusive results are not listed. Where a call stands in place of a potency, no number is given. Calls of active or inactive are those of the source. Unless noted, the call rests on the fitted dose curve; in most records, active means well fitted curve in the direction sought with a large enough effect; inconclusive means small, poorly fitted or top-dose-only effect, or another doubt; inactive means no such curve, though single readings can be large; an effect the other way counts as inactive or inconclusive.

What was measured:
[1] = target: Cytochrome P450 1A2 (Homo sapiens) (UniProt P05177); test: p450-cyp1a2 (AID 410; calls by dose curve; further: potency means the concentration at half of the fitted maximal effect)
Outline: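 Luminescent readout of luciferin formed from Luciferin-ME by human CYP1A2; data normalized against complete inhibition by 57 uM furafylline. Enzyme 20nM, substrate 100uM at Km, 100mM KPO4 buffer, 60 min reaction at room temperature.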

[2] = target: Glucocorticoid receptor (Homo sapiens) (UniProt P04150); test: GR-EFC Redistribution (AID 451; calls by dose curve; further: potency means the concentration at half of the fitted maximal effect); settings: CHO-K1 GR-EFC translocation, beta-gal luminescence, 2 h
Outline: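 Translocation of GR-ED fusion to nuclear EA restores b-gal, read by luminescence after 1 h room-temperature detection. Engineered CHO-K1 biosensor cells, 1,000/well, exposed 2 h at 37 C to titrations up to 46 uM final.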

[3] = target: Mitogen-activated protein kinase 10 (Mus musculus) (UniProt Q61831); test: JNK3 AlphaScreen Assay (AID 530; active means well fitted curve in either direction with a large enough effect, not every such curve was filed as active;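 further: kinase came from lysate of stimulated human HepG2 cells; signal reports phosphorylation of biotinylated GST-cJun 1-79 at Ser73 with 10 µM ATP; series mostly up to about 57 µM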)
Outline: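 Compound titrations were preincubated 15 minutes at room temperature with substrate, antibody and pre-activated JNK3-containing HepG2 lysate. Reactions were started with 10 uM ATP and stopped with EDTA-containing bead buffer for AlphaScreen detection.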

[4] = target: 3',5'-cyclic-AMP phosphodiesterase 4B (Homo sapiens) (UniProt Q07343); test: qHTS Assay for Inhibitors of PDE-IV (AID 607; active means well fitted activation curve with a large enough effect in the main read-out, with a control signal flat, not every such curve was filed as active)
Outline: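 The readout is membrane depolarisation from a cAMP-sensing CNG channel, detected with a potential dye at ex 535/em 590. Cells were HEK293-derived (endogenous PDE-IV) at 1000 cells/well, titrated up to 22.9 uM final.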

[5] = target: Cytochrome P450 2C9 (Homo sapiens) (UniProt P11712); test: qHTS Assay for Inhibitors and Substrates of Cytochrome P450 2C9 (AID 883); further: nearly all actives have a fitted effect of over 60% in size; further: potency means the concentration at half of the fitted maximal effect
Outline: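 Turnover of Luciferin-H (100uM, KM) by 10nM human CYP2C9 was measured over 60 min at 37C with NADPH regeneration; inhibitors and some substrates reduce luminescence. Data normalized to sulphaphenazole 57uM.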

[6] = target: Cytochrome P450 2D6 (Homo sapiens) (UniProt P10635); test: qHTS Assay for Inhibitors and Substrates of Cytochrome P450 2D6 (AID 891); further: nearly all actives have a fitted effect of over 60% in size; further: potency means the concentration at half of the fitted maximal effect
Outline: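 Human CYP2D6 (5 nM) with 30 uM Luciferin-ME EGE (at Km) in 100 mM KPO4, compound preincubated 10 min, then NADPH regeneration system for 60 min at room temperature. Luciferin read by luminescence; normalized to 1.43 uM quinidine.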

[7] = target: Cytochrome P450 2C19 (Homo sapiens) (UniProt P33261); test: qHTS Assay for Inhibitors and Substrates of Cytochrome P450 2C19 (AID 899); further: nearly all actives have a fitted effect of over 60% in size; further: potency means the concentration at half of the fitted maximal effect
Outline: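 Reactions contain 5nM enzyme, 10uM Luciferin-H EGE (KM) and 50mM KPO4; compound preincubates 10 min at 37C, NADPH regeneration starts turnover for 60 min. Luminescence after detection reagent gives activity.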

[8] = target: Glucocorticoid receptor (Homo sapiens) (UniProt P04150); test: GR-GFP Redistribution (AID 450;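 active means compounds whose dose series gives a full or clear partial fitted curve of increased nuclear translocation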; further: potency means the concentration at half of the fitted maximal effect)
[9] = target: Cytochrome P450 3A4 (Homo sapiens) (UniProt P08684); test: qHTS Assay for Activators of Cytochrome P450 3A4 (AID 885); further: nearly all actives have a fitted effect of over 65% in size
Outline: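 Steps: enzyme/substrate mix dispensed; compound added, 10 min RT; NADPH regeneration solution added, 60 min RT; luciferin detection buffer stops reaction; 20 min later luminescence measured.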

Cytochrome P450 2C9 (Homo sapiens), sequence (P11712 whole entry, looked up): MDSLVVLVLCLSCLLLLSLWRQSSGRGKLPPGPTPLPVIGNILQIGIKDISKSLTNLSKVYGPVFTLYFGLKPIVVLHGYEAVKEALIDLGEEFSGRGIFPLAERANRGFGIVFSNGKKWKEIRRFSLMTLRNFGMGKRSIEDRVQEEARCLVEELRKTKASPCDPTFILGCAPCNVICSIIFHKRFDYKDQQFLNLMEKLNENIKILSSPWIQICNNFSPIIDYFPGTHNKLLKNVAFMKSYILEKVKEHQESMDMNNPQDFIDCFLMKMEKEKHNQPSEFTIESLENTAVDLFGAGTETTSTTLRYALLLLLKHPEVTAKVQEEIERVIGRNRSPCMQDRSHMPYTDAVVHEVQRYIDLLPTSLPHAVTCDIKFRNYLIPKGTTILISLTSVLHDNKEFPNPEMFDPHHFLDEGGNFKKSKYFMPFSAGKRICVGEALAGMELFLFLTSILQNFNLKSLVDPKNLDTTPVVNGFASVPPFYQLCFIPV
Glucocorticoid receptor (Homo sapiens), sequence (P04150 whole entry, looked up, the tested form may be a part): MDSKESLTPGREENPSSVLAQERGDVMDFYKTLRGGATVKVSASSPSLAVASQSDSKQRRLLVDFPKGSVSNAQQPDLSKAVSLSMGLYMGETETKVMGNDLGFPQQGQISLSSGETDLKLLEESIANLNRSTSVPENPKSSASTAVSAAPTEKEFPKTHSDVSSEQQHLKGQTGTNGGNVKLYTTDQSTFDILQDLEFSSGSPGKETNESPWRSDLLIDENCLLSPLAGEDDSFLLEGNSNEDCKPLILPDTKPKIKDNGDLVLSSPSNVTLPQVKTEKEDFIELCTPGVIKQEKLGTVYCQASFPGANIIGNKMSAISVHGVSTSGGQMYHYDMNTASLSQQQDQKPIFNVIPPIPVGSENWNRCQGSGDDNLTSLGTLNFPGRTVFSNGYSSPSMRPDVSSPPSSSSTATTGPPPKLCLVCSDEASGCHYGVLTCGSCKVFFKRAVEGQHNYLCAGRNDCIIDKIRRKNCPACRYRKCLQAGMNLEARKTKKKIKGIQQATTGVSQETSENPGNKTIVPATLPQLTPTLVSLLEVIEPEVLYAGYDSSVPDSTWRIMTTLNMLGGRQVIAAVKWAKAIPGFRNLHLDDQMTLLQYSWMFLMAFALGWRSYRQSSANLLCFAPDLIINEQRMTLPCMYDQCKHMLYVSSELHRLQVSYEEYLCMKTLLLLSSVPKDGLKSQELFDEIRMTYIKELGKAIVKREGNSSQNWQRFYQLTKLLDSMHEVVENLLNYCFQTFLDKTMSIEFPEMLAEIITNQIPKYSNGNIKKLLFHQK
Cytochrome P450 2D6 (Homo sapiens), sequence (P10635 whole entry, looked up): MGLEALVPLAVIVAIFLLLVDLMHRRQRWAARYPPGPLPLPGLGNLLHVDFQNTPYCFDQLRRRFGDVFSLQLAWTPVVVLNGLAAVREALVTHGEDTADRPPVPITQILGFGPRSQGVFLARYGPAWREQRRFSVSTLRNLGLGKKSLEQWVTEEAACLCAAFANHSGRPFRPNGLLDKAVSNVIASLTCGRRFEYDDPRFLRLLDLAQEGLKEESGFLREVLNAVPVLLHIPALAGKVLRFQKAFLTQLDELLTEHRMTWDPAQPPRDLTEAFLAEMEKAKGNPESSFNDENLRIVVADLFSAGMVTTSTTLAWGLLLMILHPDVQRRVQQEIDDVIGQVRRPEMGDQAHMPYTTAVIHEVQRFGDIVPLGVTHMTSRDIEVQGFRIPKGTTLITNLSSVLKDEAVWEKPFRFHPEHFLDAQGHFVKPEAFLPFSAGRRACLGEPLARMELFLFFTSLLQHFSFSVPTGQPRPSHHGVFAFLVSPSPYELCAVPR
3',5'-cyclic-AMP phosphodiesterase 4B (Homo sapiens), sequence (Q07343 whole entry, looked up): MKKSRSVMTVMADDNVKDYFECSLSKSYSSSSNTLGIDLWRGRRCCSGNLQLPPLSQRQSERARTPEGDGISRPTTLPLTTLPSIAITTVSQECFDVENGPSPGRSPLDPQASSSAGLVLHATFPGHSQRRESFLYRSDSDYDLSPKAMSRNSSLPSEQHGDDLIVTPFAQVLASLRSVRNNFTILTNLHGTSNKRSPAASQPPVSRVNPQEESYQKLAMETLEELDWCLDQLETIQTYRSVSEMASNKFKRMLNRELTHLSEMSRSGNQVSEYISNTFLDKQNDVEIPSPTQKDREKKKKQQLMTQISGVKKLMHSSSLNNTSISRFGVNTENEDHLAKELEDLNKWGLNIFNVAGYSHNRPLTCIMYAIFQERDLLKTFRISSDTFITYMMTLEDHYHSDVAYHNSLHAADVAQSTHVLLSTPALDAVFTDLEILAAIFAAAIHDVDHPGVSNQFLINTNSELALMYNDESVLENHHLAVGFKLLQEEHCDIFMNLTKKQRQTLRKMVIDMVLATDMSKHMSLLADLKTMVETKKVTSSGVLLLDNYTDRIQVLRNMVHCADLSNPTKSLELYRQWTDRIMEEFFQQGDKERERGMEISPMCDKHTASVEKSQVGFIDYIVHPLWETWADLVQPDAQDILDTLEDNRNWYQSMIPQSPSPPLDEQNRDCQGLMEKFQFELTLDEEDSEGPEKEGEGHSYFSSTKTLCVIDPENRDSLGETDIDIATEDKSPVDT
Cytochrome P450 1A2 (Homo sapiens), sequence (P05177 whole entry, looked up): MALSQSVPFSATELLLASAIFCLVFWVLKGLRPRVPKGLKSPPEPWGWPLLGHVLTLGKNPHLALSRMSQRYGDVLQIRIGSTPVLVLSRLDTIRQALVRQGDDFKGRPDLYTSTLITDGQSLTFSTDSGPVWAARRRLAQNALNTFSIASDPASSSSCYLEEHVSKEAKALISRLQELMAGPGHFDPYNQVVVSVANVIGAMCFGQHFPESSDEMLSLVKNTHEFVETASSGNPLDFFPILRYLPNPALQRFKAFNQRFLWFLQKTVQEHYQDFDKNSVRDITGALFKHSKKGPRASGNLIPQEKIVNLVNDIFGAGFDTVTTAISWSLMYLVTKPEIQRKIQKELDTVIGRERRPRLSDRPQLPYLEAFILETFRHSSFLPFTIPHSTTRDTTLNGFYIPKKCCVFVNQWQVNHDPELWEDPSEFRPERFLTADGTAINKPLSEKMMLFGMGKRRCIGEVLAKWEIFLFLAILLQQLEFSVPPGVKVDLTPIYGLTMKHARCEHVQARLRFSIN
Cytochrome P450 2C19 (Homo sapiens), sequence (P33261 whole entry, looked up): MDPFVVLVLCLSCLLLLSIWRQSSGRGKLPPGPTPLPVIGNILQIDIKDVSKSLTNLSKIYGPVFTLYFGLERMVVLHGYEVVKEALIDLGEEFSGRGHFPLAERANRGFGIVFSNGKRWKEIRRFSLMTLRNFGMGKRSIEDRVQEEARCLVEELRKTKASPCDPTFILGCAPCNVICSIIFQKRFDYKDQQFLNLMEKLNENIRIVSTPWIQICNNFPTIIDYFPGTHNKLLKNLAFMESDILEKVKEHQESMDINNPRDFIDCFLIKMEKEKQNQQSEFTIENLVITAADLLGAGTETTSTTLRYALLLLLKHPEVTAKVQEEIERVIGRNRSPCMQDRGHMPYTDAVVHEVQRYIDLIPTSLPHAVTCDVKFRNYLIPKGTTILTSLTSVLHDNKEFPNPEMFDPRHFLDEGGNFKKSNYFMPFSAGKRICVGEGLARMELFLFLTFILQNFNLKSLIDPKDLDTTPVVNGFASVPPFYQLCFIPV
Cytochrome P450 3A4 (Homo sapiens), sequence (P08684 whole entry, looked up): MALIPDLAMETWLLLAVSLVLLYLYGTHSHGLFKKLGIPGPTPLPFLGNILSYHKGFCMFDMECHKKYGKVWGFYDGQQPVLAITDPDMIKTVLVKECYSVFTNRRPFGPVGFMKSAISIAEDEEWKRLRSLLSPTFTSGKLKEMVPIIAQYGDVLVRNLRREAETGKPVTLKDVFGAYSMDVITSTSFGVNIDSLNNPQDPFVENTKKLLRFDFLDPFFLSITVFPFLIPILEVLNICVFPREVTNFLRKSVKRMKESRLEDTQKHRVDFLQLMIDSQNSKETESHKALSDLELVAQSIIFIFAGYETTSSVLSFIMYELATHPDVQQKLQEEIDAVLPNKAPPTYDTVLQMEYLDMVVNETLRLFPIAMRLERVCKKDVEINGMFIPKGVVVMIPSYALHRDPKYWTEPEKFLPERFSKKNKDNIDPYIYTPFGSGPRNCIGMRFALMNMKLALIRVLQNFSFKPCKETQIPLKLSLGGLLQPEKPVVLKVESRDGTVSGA

Row | SMILES | Potency [1] | Potency [2] [µM] | Potency [3] | Potency [4] | Potency [5] | Potency [6] | Potency [7] | Potency [8] [µM] | Potency [9]
1 | CC(C)C[C@@H](CC(=O)N[C@H](CC(=O)N[C@@H]1CCNC[C@H]1C(=O)N[C@H](CC(=O)N[C@@H](CCC(=O)O)CC(=O)O)CC(C)C)C(C)C)NC(=O)[C@@H]1CCCC[C@H]1N | inactive | > 46 | inactive | inactive |  |  |  |  | 
2 | CC(C)[C@@H](CC(=O)N[C@@H]1CCCC[C@H]1C(=O)N[C@H](CC(=O)N[C@@H](CCC(=O)O)CC(=O)O)Cc1c[nH]c2ccccc12)NC(=O)C[C@H](Cc1ccccc1)NC(=O)[C@@H]1CNCC[C@H]1N | inactive | > 46 | inactive | inactive | inactive | inactive | inactive |  | 
3 | O=c1cc(-c2ccccc2)oc2cc(O[C@H]3O[C@H](CO)[C@@H](O)[C@H](O)[C@@H]3O)c(O)c(O)c12 | inactive | > 46 |  |  | inactive | inactive | inactive | > 46 | 
4 | C/C(=C\COc1cc(=O)[nH]c2ccccc12)CC[C@@H](O)C(C)(C)O | 20 µM (active) |  | inactive | inactive | inactive | inactive | inactive | > 46 | 
5 | CC(C)[C@@H](CC(=O)N[C@@H]1CCNC[C@H]1C(=O)N[C@H](CC(=O)N[C@@H](CCC(=O)O)CC(=O)O)Cc1c[nH]c2ccccc12)NC(=O)C[C@H](Cc1c[nH]c2ccccc12)NC(=O)[C@@H]1CCCC[C@H]1N | inactive | > 46 | inactive | inactive | inactive | inactive | inactive |  | 
6 | CC(C)C[C@@H](CC(=O)N[C@@H](CCCN)CC(=O)N[C@@H]1CCCC[C@H]1C(=O)N[C@H](CC(=O)N[C@@H](CCC(=O)O)CC(=O)O)Cc1c[nH]c2ccccc12)NC(=O)[C@@H]1CNCC[C@H]1N | inactive | > 46 | inactive | inactive | inactive | inactive | inactive |  | 
7 | O=c1c(O)c(-c2ccc(O)c(O)c2)oc2ccccc12 | 0.251 µM (active) | > 46 |  |  |  |  |  | > 46 | inactive
8 | CC(C)C[C@@H](CC(=O)N[C@@H](CCC(=O)O)CC(=O)O)NC(=O)[C@@H]1CNCC[C@H]1NC(=O)C[C@H](CCCN)NC(=O)C[C@H](CO)NC(=O)[C@@H]1CNCC[C@H]1N | inactive | > 46 | inactive | inactive |  | inactive |  |  | 
9 | CC(C)[C@@H](CC(=O)N[C@@H]1CCNC[C@H]1C(=O)N[C@H](CC(=O)N[C@@H](CCC(=O)O)CC(=O)O)Cc1c[nH]c2ccccc12)NC(=O)C[C@H](CO)NC(=O)[C@@H]1CCCC[C@H]1N | inactive | > 46 | inactive | inactive | inactive | inactive | inactive |  | 
10 | NCCC[C@@H](CC(=O)N[C@@H]1CCNC[C@H]1C(=O)N[C@H](CC(=O)N[C@@H](CCC(=O)O)CC(=O)O)Cc1ccccc1)NC(=O)C[C@H](Cc1ccccc1)NC(=O)[C@@H]1CNCC[C@H]1N | 31.6 µM (active) | > 46 | inactive | inactive | inactive | inactive | inactive |  | 
11 | CC(=O)c1c(O)c(C)c(O)c2c1OC1=CC(=O)[C@H](C(C)=O)C(=O)[C@]12C | 3.16 µM (active) | > 46 |  | inactive |  | inactive | inactive | > 46 | 
12 | CC(C)C[C@@H](CC(=O)N[C@@H](CCC(=O)O)CC(=O)O)NC(=O)[C@@H]1CCCC[C@H]1NC(=O)C[C@@H](NC(=O)C[C@H](Cc1ccccc1)NC(=O)[C@@H]1CCCC[C@H]1N)C(C)C | inactive | > 46 | inactive | inactive | inactive | inactive | inactive |  | 
13 | CC(C)C[C@@H](CC(=O)N[C@@H](CCC(=O)O)CC(=O)O)NC(=O)[C@@H]1CNCC[C@H]1NC(=O)C[C@H](CCCN)NC(=O)C[C@H](Cc1c[nH]c2ccccc12)NC(=O)[C@@H]1CNCC[C@H]1N | inactive | > 46 | inactive | inactive | inactive | inactive | inactive |  | 
14 | CC(C)C[C@@H](CC(=O)N[C@H](CC(=O)N[C@@H]1CCCC[C@H]1C(=O)N[C@H](CC(=O)N[C@@H](CCC(=O)O)CC(=O)O)CC(C)C)C(C)C)NC(=O)[C@@H]1CCCC[C@H]1N | inactive | > 46 | inactive | inactive |  | inactive |  |  | 
15 | CC(C)C[C@@H](CC(=O)N[C@@H](CCC(=O)O)CC(=O)O)NC(=O)[C@@H]1CCCC[C@H]1NC(=O)C[C@H](CCCN)NC(=O)C[C@H](Cc1ccccc1)NC(=O)[C@@H]1CCCC[C@H]1N | inactive | > 46 | inactive | inactive | inactive | inactive | inactive |  | 
16 | NCCC[C@@H](CC(=O)N[C@@H]1CCNC[C@H]1C(=O)N[C@H](CC(=O)N[C@@H](CCC(=O)O)CC(=O)O)Cc1c[nH]c2ccccc12)NC(=O)C[C@H](CO)NC(=O)[C@@H]1CCCC[C@H]1N | inactive | > 46 | inactive | inactive | inactive | inactive | inactive |  | 
17 | COc1ccc([C@@H]2OC[C@]3(COC(C)=O)[C@H](C)C=C(C)[C@@H]2[C@H]3C)cc1 | 15.8 µM (active) | > 46 |  |  |  | inactive | 6.31 µM (active) | > 46 | 
18 | CC(C)C[C@@H](CC(=O)N[C@@H](CCC(=O)O)CC(=O)O)NC(=O)[C@@H]1CNCC[C@H]1NC(=O)C[C@H](CCCN)NC(=O)C[C@H](CO)NC(=O)[C@@H]1CCCC[C@H]1N | inactive | > 46 | inactive | inactive | inactive | inactive | inactive |  | 
19 | CC(C)[C@@H](CC(=O)N[C@@H]1CCCC[C@H]1C(=O)N[C@H](CC(=O)N[C@@H](CCC(=O)O)CC(=O)O)Cc1c[nH]c2ccccc12)NC(=O)C[C@H](Cc1c[nH]c2ccccc12)NC(=O)[C@@H]1CCCC[C@H]1N | inactive | > 46 | inactive | inactive | inactive | inactive |  |  | 
20 | CC(C)C[C@@H](CC(=O)N[C@H](CC(=O)N[C@@H]1CCNC[C@H]1C(=O)N[C@H](CC(=O)N[C@@H](CCC(=O)O)CC(=O)O)Cc1ccccc1)C(C)C)NC(=O)[C@@H]1CNCC[C@H]1N | 31.6 µM (active) | > 46 | inactive | inactive | inactive | inactive | inactive |  | 
21 | CC(C)=CCC/C(C)=C/COc1c2ccoc2cc2oc(=O)ccc12 | 0.316 µM (active) | > 46 |  |  | 0.0316 µM (active) | 0.0631 µM (active) | 0.01 µM (active) | > 46 | 
22 | CC(C)C[C@@H](CC(=O)N[C@@H](CCC(=O)O)CC(=O)O)NC(=O)[C@@H]1CCCC[C@H]1NC(=O)C[C@H](CCCN)NC(=O)C[C@H](Cc1ccccc1)NC(=O)[C@@H]1CNCC[C@H]1N | inactive | > 46 | inactive | inactive | inactive | inactive | inactive |  | 
23 | NCCC[C@@H](CC(=O)N[C@@H]1CCCC[C@H]1C(=O)N[C@H](CC(=O)N[C@@H](CCC(=O)O)CC(=O)O)Cc1c[nH]c2ccccc12)NC(=O)C[C@H](Cc1c[nH]c2ccccc12)NC(=O)[C@@H]1CNCC[C@H]1N | inactive | > 46 | inactive | inactive | inactive | inactive |  |  | 
24 | CC(C)C[C@@H](CC(=O)N[C@@H](CCC(=O)O)CC(=O)O)NC(=O)[C@@H]1CCCC[C@H]1NC(=O)C[C@@H](NC(=O)C[C@H](Cc1c[nH]c2ccccc12)NC(=O)[C@@H]1CNCC[C@H]1N)C(C)C | inactive | > 46 | inactive | inactive | inactive | inactive | inactive |  | 
25 | NCCC[C@@H](CC(=O)N[C@@H]1CCNC[C@H]1C(=O)N[C@H](CC(=O)N[C@@H](CCC(=O)O)CC(=O)O)Cc1ccccc1)NC(=O)C[C@H](Cc1c[nH]c2ccccc12)NC(=O)[C@@H]1CNCC[C@H]1N | inactive | > 46 | inactive | inactive | inactive | inactive | inactive |  | 
26 | CC(C)C[C@@H](CC(=O)N[C@@H](CCC(=O)O)CC(=O)O)NC(=O)[C@@H]1CNCC[C@H]1NC(=O)C[C@H](CCCN)NC(=O)C[C@H](Cc1ccccc1)NC(=O)[C@@H]1CCCC[C@H]1N | 25.1 µM (active) | > 46 | inactive | inactive | inactive | inactive |  |  | 
27 | CC(C)[C@@H](CC(=O)N[C@@H]1CCNC[C@H]1C(=O)N[C@H](CC(=O)N[C@@H](CCC(=O)O)CC(=O)O)Cc1ccccc1)NC(=O)C[C@H](Cc1ccccc1)NC(=O)[C@@H]1CNCC[C@H]1N | 15.8 µM (active) | > 46 | inactive | inactive | inactive | inactive | inactive |  | 
